LGR2 inh: blocks bursicon-induced cAMP signaling via Drosophila LGR2. HEK293 LGR2, CRE-luciferase, bursicon-stimulated, 4 h. hit rate 0.35% among 380,000. AID 720647. inhibition, % at 9.99 µM;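 active = drop in luminescence signal, shown as inhibition above about 50% in the replicate tests, limit read from the data, passing the limit was not always enough; inconclusive = probably only some replicates passing the limit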;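 note: agonist challenge used bursicon conditioned medium at about half maximal strength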
PAX8 reporter: lowers PAX8-driven luciferase in RMG-I cells | RMG-I TPO-luciferase reporter, SteadyGlo, 24 h | inhibition, % at 12.6 µM | hit rate 1.2% among 360,000;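 active = mean replicate inhibition at least 60% with every replicate also reaching 60%; inconclusive = only one of the two criteria is met; inactive = mean below 60% and not all replicates reaching 60%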;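 note: luciferase light reporting Pax8 driven TPO promoter activity; plate controls were median of neutral control wells for no effect and mitoxantrone controls for full effect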
TROY NFkB inh: inhibitors of TROY-dependent NF-kB signaling | Q293 LMP1-TROYcd NF-kB luciferase reporter, 4 h | AID 1347056 | hit rate 0.98% among 360,000 | inhibition, % at 10 µM;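 active = compounds whose plate-normalised and pattern-corrected inhibition of the luciferase reporter signal at the single screening dose is 50% or more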
TWEAK Fn14 block: blocks TWEAK-Fn14 interaction in a reporter cell assay | TWEAK-stimulated Fn14 reporter cells, luciferase luminescence, 8 h | inhibition, % at 10 µM | hit rate 2% among 360,000 | AID 1159606; in the data active = inhibition above about 50%
EWS-Fli block: blocks EWS/Fli oncoprotein-driven transcription; A673 NR0B1-luciferase reporter, viability-normalised; inhibition, % at 12.6 µM; hit rate 0.67% among 350,000; AID 651661;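 active = mean inhibition of at least 50% after viability correction, with every replicate also passing that limit; inconclusive = mean reaches 50% but only one of two replicates passes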;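 note: firefly luciferase signal divided by Alamar Blue viability fluorescence both relative to DMSO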
* marks the source's active call; other numbers are inactive results; u = inconclusive; x = no result given. This is a sample that favours compounds with a hit; in the whole collection about 2.8% have one here.

SMILES	LGR2 inh	PAX8 reporter	TROY NFkB inh	TWEAK Fn14 block	EWS-Fli block
CCCNC(=O)N1C[C@H](C)[C@H](OC)CN(C)C(=O)c2cc(NS(C)(=O)=O)ccc2OC[C@H]1C	8	-2	x	x	33
COc1ccc(N(CC(=O)NC2CC3CCC2C3)S(=O)(=O)c2ccccc2)cc1Cl (stereo not given)	3	22	11	91*	14
Cc1ccc(S(=O)(=O)Nc2ccc3c(c2)C(=O)N([C@@H](C)CO)C[C@H](C)[C@@H](CN(C)S(=O)(=O)c2ccc(F)cc2)OCCCC[C@@H](C)O3)cc1	-3	20	x	x	-7
COc1cccc(CNc2nc3cc(-c4cccc(OC)c4)sc3c(=O)n2C)c1	-14	2	-1	-26	-16
O=C(/C=C/c1ccc2c(c1)OCO2)Nc1nc(-c2ccccc2)cs1	x	x	62*	88*	x
COc1ccc(NC(=O)Nc2ccc3c(c2)C(=O)N(C)C[C@@H](OC)[C@H](C)CN[C@H](C)CO3)cc1	9	3	x	x	-7
CO[C@@H]1CN(C)C(=O)c2ccc(NC(=O)C3CCCCC3)cc2OC[C@@H](C)N(Cc2nccs2)C[C@H]1C	6	6	x	x	8
Cc1ccccc1CN(C)C[C@@H]1OCc2cn(nn2)CCCC(=O)N([C@H](C)CO)C[C@@H]1C	-10	x	x	x	-8
C[C@@H]1CN([C@H](C)CO)C(=O)c2cc(NS(=O)(=O)c3ccc(Cl)cc3)ccc2O[C@@H]1CN(C)C(=O)Nc1ccccc1	8	18	x	x	0
COCCN(C(=O)c1csnn1)C(C(=O)NC1CCCC1)c1ccc(C)cc1 (stereo not given)	3	7	-1	-5	4
COc1ccc(Sc2ccc(/C=C3\C(=O)NN(c4ccccc4)C3=O)o2)cc1	-12	x	17	93*	x
CC1=Nc2ccccc2/C1=C\c1sc(Nc2ccc(C)cc2)nc1O	-13	56	26	55*	7
Cc1nnc(SCC(=O)NC23CC4CC(CC(C4)C2)C3)n(N)c1=O	-13	8	85*	97*	0
Cc1ccsc1C(=O)OC1CCOC1=O (stereo not given)	x	0	-8	-7	x
COc1ccccc1-c1ccc2n(c1=O)C[C@@H]1[C@@H](CO)[C@H](C(=O)N(C)C)N(CC3CCOCC3)[C@H]21	-9	0	x	x	-4
C[C@H](CO)N1C[C@H](C)[C@H](CN(C)C(=O)Nc2ccc(F)cc2)Oc2ccc(NS(=O)(=O)c3cn(C)cn3)cc2C1=O	7	3	x	x	-12
COc1ccc(NC(=O)Nc2ccc3c(c2)CC(=O)N([C@H](C)CO)C[C@H](C)[C@@H](CN(C)Cc2ccc(C(F)(F)F)cc2)O3)cc1	8	67*	x	x	14
C[C@@H]1CN([C@H](C)CO)C(=O)c2cc(NC(=O)Nc3ccc(F)cc3)ccc2O[C@@H](C)CCCCO[C@H]1CN(C)C(=O)Nc1ccc(F)cc1	17	86*	x	x	9
C[C@@H]1CN([C@H](C)CO)C(=O)Cc2cc(NC(=O)CCN3CCOCC3)ccc2O[C@H]1CN(C)S(=O)(=O)c1ccc(Cl)cc1	-7	x	x	x	-4
COCC(=O)N(C)C[C@@H]1Oc2cc(C#CCC3CCCC3)ccc2S(=O)(=O)N([C@@H](C)CO)C[C@H]1C	-6	71*	x	x	9
Cc1nc2ccccc2c2oc(C(=O)NCC3COc4ccccc4O3)cc12 (stereo not given)	-24	24	73*	93*	2
Cc1ccc2nc(-c3cccc(N)c3)oc2c1	15	x	36	78*	59*
CN1C(=O)c2cc(NS(=O)(=O)c3cccc(F)c3)ccc2OC[C@H]2O[C@H](CC(=O)O)CC[C@@H]21	1	-38	x	x	-2
CC(C)CC#Cc1ccc2c(c1)O[C@@H](CN(C)Cc1ccncc1)[C@H](C)CN([C@H](C)CO)S2(=O)=O	13	92*	x	x	40
O=c1c(Cl)c(Cl)cnn1Cc1nnc(-c2ccccc2Br)o1	103*	98*	64*	92*	46
SMILES	LGR2 inh	PAX8 reporter	TROY NFkB inh	TWEAK Fn14 block	EWS-Fli block
COc1ccc2c(C)nc(Nc3nc(C)c(C)c(=O)[nH]3)nc2c1	x	-88	12	53*	x
O=C1/C(=C\c2cccnc2)Sc2ccccc21	-23	-9	-8	-6	-24
Cn1c(NC2CCCCC2)cc(=O)n(C)c1=O	3	-20	-2	-4	0
COc1ccc(C(=O)Nc2ccc3oc(Cc4ccc(Cl)cc4)nc3c2)cc1OC	7	9	19	52*	4
COc1ccc(C(CNC(=O)C(C)c2ccc3cc(OC)ccc3c2)N(C)C)cc1 (stereo not given)	4	-7	8	63*	-9
O=[N+]([O-])c1ccc(NCCOc2ccccc2Cl)nc1	-15	-8	-34	51*	-28
Cc1nc(=S)c2c([nH]1)-c1ccccc1CC21CCCCC1	2	-18	-5	75*	54*
CC(=O)Nc1ccc(S(=O)(=O)c2ccnc3cc(Cl)ccc23)cc1	u	110*	22	77*	4
CN1CCN(C(=O)C[C@@H]2C[C@@H]3c4cc(NC(=O)Nc5ccccc5F)ccc4O[C@@H]3[C@@H](CO)O2)CC1	15	1	x	x	-10
Cc1c(C(=O)NCC2COc3ccccc3O2)oc2ccc(S(=O)(=O)N3CCOCC3)cc12 (stereo not given)	x	38	28	57*	x
C[C@@H]1CCCCO[C@H](CN(C)S(=O)(=O)c2ccccc2)[C@H](C)CN([C@@H](C)CO)C(=O)c2cc(NS(C)(=O)=O)ccc2O1	4	18	x	x	4
Cc1noc(C)c1NC(=O)N(C)C[C@H]1Oc2ccc(NC(=O)CCN3CCOCC3)cc2CC(=O)N([C@@H](C)CO)C[C@H]1C	7	x	x	x	-2
CN(C)c1ccc(-c2cc(O)c3ncccc3c2)cc1	-26	-14	-56	-71	-19
CN(C)C(=S)SCC(=O)Nc1ccc(Cl)cc1Cl	-22	-17	-33	-36	75*
Cc1ccc(O)c(NC2=C(Cl)C(=O)N(Cc3ccccc3)C2=O)c1	-21	31	-12	0	10
S=C(Nc1ccccc1)Nc1ccccn1	16	-55	-23	-19	-39
N/C(=N\OC(=O)Cc1ccc(-c2ccccc2)cc1)c1ccccn1	x	-100	70*	70*	x
CN(C)CC(=O)N[C@H]1CC[C@@H](CCn2cc(CN(C)C)nn2)O[C@@H]1CO	1	-5	x	x	5
C[C@@H]1CN([C@@H](C)CO)C(=O)c2cccc(NS(=O)(=O)c3cccs3)c2O[C@H]1CN(C)Cc1ccc(Oc2ccccc2)cc1	-8	x	x	x	-6
C[C@H](CO)N1C[C@H](C)[C@@H](CN(C)CC2CCCCC2)Oc2c(NC(=O)CCCCCC(=O)Nc3ccccc3N)cccc2C1=O	-34	81*	x	x	x
CO[C@@H]1CN(C)C(=O)c2cc(NC(=O)c3ccc(-c4ccccc4)cc3)ccc2OC[C@H](C)NC[C@H]1C	0	84*	x	x	54*
COc1cccc(C#Cc2ccc([C@@H]3[C@H](C#N)N(C(=O)c4ccccn4)[C@H]3CO)cc2)c1	16	98*	x	x	-26
COc1cc(C=O)ccc1OCCCOc1ccccc1[N+](=O)[O-]	-23	-129	-61	-12	-19
COc1ccc2c3c([nH]c2c1)[C@H](CO)N(Cc1ccc(Cl)cc1)CC31CN(Cc2ccccc2)C1	-7	x	x	x	-3
CC1CCc2nc(NC(=O)c3ccc(S(=O)(=O)N4CCCc5ccccc54)cc3)sc2C1 (stereo not given)	x	x	9	55*	x
